A selection: hits, their analogues and other compounds. The true share with any hit is near 2.1%.
HIF act – HIF pathway transcriptional activation; AID 1910; activation, % at 7.5 µM (by protocol); hit rate 0.32% among 300,000; U2OS HRE-luciferase reporter, luminescence; normalized: DMSO 0%, desferrioxamine 100%;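 active means mean activation of at least 10% of the iron chelator positive control signal, with at least half of replicates also reaching 10%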
Platelet DG rel – platelet dense granule release activity; inhibition, %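 (compounds screened at 7.5 µM in platelet-rich plasma)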; human platelet-rich plasma, SFLLRN dense granule ATP release, luminescence; hit rate 0.22% among 300,000;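 active means mean replicate score, as percent of positive control, at or above 50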
aSyn UTR inh – 5' untranslated region of α-synuclein, MLPCN primary screen | alpha-synuclein 5'UTR reporter, inhibitor activity | inhibition, % (tested at 7.5 µM) | hit rate 0.82% among 300,000; in the data active means inhibition above about 60%;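 further: H4 neuroglioblastoma cells stably carrying SNCA 5'UTR luciferase fusion; 0% = DMSO wells and 100% = positive control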
KLF5 inhibitor – suppresses KLF5 promoter-driven expression. DLD-1 KLF5 promoter-luciferase reporter, luminescence. inhibition, % at 5 µM. hit rate 0.23% among 290,000. AID 1700;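 active means inhibition above a per-plate limit of that plate's mean compound inhibition plus 3 SD, cut at about 60% in these data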;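 further: 0% = DMSO wells and 100% = LY294002 at 200 µM; higher means less KLF5 promoter-driven luciferase light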
Wee1 degr inh – blocks degradation of human Wee1 kinase. hit rate 1.2% among 220,000. P30291. HeLa Luc-Wee1K328M stability, luciferase luminescence; 100% = proteasome inhibitor MG132 effect. reporter increase, % at 5 µM;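 active means activation above the mean of all tested compounds plus 3 SD, set per screening run, cut at about 8.8% in these data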;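 further: cells exposed to compound for 20 h before luminescence read; 0% = DMSO alone and 100% = MG132 at 30 µM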
Target sequence (P30291 whole entry K328M): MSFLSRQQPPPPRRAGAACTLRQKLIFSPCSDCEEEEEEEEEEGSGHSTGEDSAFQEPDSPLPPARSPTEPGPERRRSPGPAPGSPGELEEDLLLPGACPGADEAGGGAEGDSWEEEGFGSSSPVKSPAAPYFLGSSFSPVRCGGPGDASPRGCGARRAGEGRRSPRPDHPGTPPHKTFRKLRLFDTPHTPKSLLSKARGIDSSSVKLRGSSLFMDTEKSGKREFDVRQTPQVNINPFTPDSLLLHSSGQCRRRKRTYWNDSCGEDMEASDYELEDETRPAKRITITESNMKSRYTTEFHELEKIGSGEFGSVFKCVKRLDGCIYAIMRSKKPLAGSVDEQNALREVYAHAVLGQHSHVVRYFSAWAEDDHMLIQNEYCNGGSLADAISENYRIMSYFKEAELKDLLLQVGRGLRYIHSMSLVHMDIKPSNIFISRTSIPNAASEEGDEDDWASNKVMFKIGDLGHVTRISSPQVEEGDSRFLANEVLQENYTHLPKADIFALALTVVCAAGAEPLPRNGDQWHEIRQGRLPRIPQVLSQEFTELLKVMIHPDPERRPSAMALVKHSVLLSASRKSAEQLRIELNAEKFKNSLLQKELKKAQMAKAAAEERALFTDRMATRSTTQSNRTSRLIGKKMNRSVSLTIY
* marks the source's active call; other numbers are inactive results.

Screening Cc1cc(SCC(=O)Nc2c(C)n(C)n(-c3ccccc3)c2=O)nc2ccccc12 returned HIF act -0.5, Platelet DG rel 15.6, aSyn UTR inh 14.9 and KLF5 inhibitor 3.3.
Screening NC(=S)N=Nc1c(O)n(Cc2ccc(F)cc2)c2ccccc12 returned HIF act -0.3, Platelet DG rel 4.6, aSyn UTR inh 17.1, KLF5 inhibitor -20.2 and Wee1 degr inh -1.4.
For Cc1c(CN(C)C(=O)c2nn(C)cc2[N+](=O)[O-])cnn1C the results were HIF act 0.6, Platelet DG rel 18.2, aSyn UTR inh 16.1, KLF5 inhibitor 3.7 and Wee1 degr inh -4.8.
O=C(CSc1nc(O)c(C2CCCCC2)c(=O)[nH]1)Nc1ccccc1Cl was read as HIF act -0.2, Platelet DG rel -5.3, aSyn UTR inh 8.4 and KLF5 inhibitor -44.2.
`CN(C)C(CNC(=O)CCNC(=O)c1ccc(Cl)cc1)c1ccco1` (centres undefined) gave HIF act -0.4, Platelet DG rel 22.6 and aSyn UTR inh 2.1.
Screening O=C1C2ON(c3ccccc3)C(c3ccccc3F)C2C(=O)N1c1ccccc1 (centres undefined) returned HIF act -0.2, Platelet DG rel 2.0, aSyn UTR inh 9.4, KLF5 inhibitor -5.5 and Wee1 degr inh -0.9.
COc1ccc2nc(SCC(=O)N(C)CC(=O)Nc3ccc(F)cc3)[nH]c2c1 was read as HIF act 0.5, Platelet DG rel -9.0 and aSyn UTR inh -14.6.
COc1ccc(CNc2ccc(Br)cc2)cc1 was read as HIF act 3.6, Platelet DG rel 0.9, aSyn UTR inh -111.9, KLF5 inhibitor -40.8 and Wee1 degr inh 10.4*.
`Cc1sc2ncnc(NCC(c3ccco3)N(C)C)c2c1C` (centres undefined) gave HIF act 0.2, Platelet DG rel -8.5, aSyn UTR inh 10.5, KLF5 inhibitor -24.3 and Wee1 degr inh -1.7.
For CC(NC(=O)c1ccco1)C(=O)N1CCN(C(c2ccccc2)c2ccccc2)CC1 (centres undefined) the results were HIF act 0.3, Platelet DG rel -10.4, aSyn UTR inh 7.9 and KLF5 inhibitor -27.8.
Screening O=[N+]([O-])c1cccc(N/N=C/c2cc([N+](=O)[O-])ccc2O)c1 returned HIF act 0.6, Platelet DG rel 10.3, aSyn UTR inh -69.6, KLF5 inhibitor -25.9 and Wee1 degr inh 7.8.
Screening O=C(Nc1ccc(-c2nc3ccccc3o2)cc1)C1CCCO1 (centres undefined) returned HIF act -1.0, Platelet DG rel 55.8*, aSyn UTR inh -23.2, KLF5 inhibitor -118.6 and Wee1 degr inh 0.8.
N=C1C(c2ccccc2)=C(O)CN1c1cccc(S(N)(=O)=O)c1 was read as HIF act 0.2, Platelet DG rel 10.5, aSyn UTR inh -46.3, KLF5 inhibitor 6.8 and Wee1 degr inh 2.9.
COC(C(=O)N/N=C(\C)c1ccc(C(C)(C)C)cc1)c1ccccc1 (centres undefined) was read as HIF act -0.8, Platelet DG rel -1.4, aSyn UTR inh 21.4 and KLF5 inhibitor -5.0.
`O=C(C(Cc1ccccc1)n1cccc1)N1CCN(c2ncccn2)CC1` (centres undefined) gave HIF act -0.1, Platelet DG rel 50.2*, aSyn UTR inh 1.8, KLF5 inhibitor -6.3 and Wee1 degr inh 0.9.
For COc1ccc(/C=c2/sc3n(c2=O)C(c2ccccc2OC)C2=C(N=3)c3ccccc3CC2)cc1O (centres undefined) the results were HIF act 0.5, Platelet DG rel -5.0, aSyn UTR inh 94.3*, KLF5 inhibitor 6.4 and Wee1 degr inh 2.9.
COc1ccc(C(=O)CSc2nncn2C)cc1 was read as HIF act 21.6*, Platelet DG rel -13.3, aSyn UTR inh -1.1, KLF5 inhibitor -45.9 and Wee1 degr inh -0.5.
`Cc1cc2c(cc1C)C(c1ccccc1F)CC(=O)N2` (centres undefined) gave HIF act -0.3, Platelet DG rel 0.5, aSyn UTR inh 13.6 and KLF5 inhibitor -54.2.
For CC(/C=N/NC(=O)c1cc(-c2ccncc2)nc2ccccc12)=C\c1ccco1 the results were HIF act -0.1, Platelet DG rel -4.8, aSyn UTR inh 86.1*, KLF5 inhibitor -20.7 and Wee1 degr inh 1.1.
O=C(NCCc1cccc(Cl)c1)c1ccc(OC2CCN(Cc3ccccn3)CC2)cc1 was read as HIF act -1.0, Platelet DG rel -4.8, aSyn UTR inh -8.9 and KLF5 inhibitor -25.7.
Screening O=C(NC(=S)Nc1ccc(CN2CCOCC2)cc1)c1ccco1 returned HIF act 2.9, Platelet DG rel -1.8, aSyn UTR inh -117.2, KLF5 inhibitor -41.6 and Wee1 degr inh 10.4*.
For CC(C)CC(NC(=O)c1ccccc1NC(=O)c1ccccc1)C(=O)O (centres undefined) the results were HIF act 369.3*, Platelet DG rel 15.4, aSyn UTR inh -0.7, KLF5 inhibitor -19.7 and Wee1 degr inh 0.5.
Screening Cc1c(C(=O)N2CCCCC2)c(S(=O)(=O)N(C)Cc2ccccc2)c(C)n1C returned HIF act -0.1, Platelet DG rel 55.7*, aSyn UTR inh 27.2 and KLF5 inhibitor -6.2.
Cn1c(=O)c2c(nc(SCCN3CCOCC3)n2Cc2ccccc2Cl)n(C)c1=O was read as HIF act 0.1, Platelet DG rel 62.6*, aSyn UTR inh 32.8, KLF5 inhibitor -4.7 and Wee1 degr inh -0.2.
Cc1nc(-n2[nH]c3c(c2=O)CCCC3)[nH]c(=O)c1Cc1ccccc1 was read as HIF act 12.5*, Platelet DG rel -0.2, aSyn UTR inh 89.8*, KLF5 inhibitor -35.1 and Wee1 degr inh 6.6.
Screening CCOc1ccc(S(=O)(=O)NCCC(=O)N2CCCN(C)CC2)cc1 returned HIF act 0.3, Platelet DG rel 50.6*, aSyn UTR inh -9.8 and KLF5 inhibitor -36.4.
For COc1ccc(N=C2C(=O)N3CCCc4cccc2c43)cc1 the results were HIF act 391.6*, Platelet DG rel 7.8, aSyn UTR inh -23.5, KLF5 inhibitor -12.0 and Wee1 degr inh 2.1.
`CCOc1ccc(C(=O)OC(C)CN2CCN(C)CC2)cc1` (centres undefined) gave HIF act -0.8, Platelet DG rel 5.6, aSyn UTR inh -1.3 and KLF5 inhibitor -95.2.
Screening CCOC(=O)/C=C/C(=O)Nc1ccc(S(=O)(=O)N(C)c2ccccc2)cc1 returned HIF act -0.8, Platelet DG rel 1.1, aSyn UTR inh -37.1, KLF5 inhibitor -22.9 and Wee1 degr inh 10.1*.
`CCOC(=O)COc1cccc2c(=O)n(CC(=O)NCc3ccc4c(c3)OCO4)ccc12` gave HIF act 0.9, Platelet DG rel 17.2, aSyn UTR inh 1.1, KLF5 inhibitor -17.1 and Wee1 degr inh 9.6*.
For Cc1ccc(CNC(=O)COc2ccc(S(=O)(=O)N3CCOCC3)cc2)cc1 the results were HIF act 0.0, Platelet DG rel -5.2 and aSyn UTR inh -4.7.
COc1ccc(S(=O)(=O)N2CCOCC2)cc1NC(=O)CN1CCN(C)CC1 was read as HIF act 1.4, Platelet DG rel 1.8 and aSyn UTR inh -8.5.
Screening COc1cccc(/C=N/Nc2nc3ccccc3[nH]2)c1O returned HIF act 11.0*, Platelet DG rel 5.6, aSyn UTR inh 32.7, KLF5 inhibitor 36.3 and Wee1 degr inh -1.6.
`O=[N+]([O-])c1ccc2c(c1)C(O)n1nc(-c3ccc(Cl)cc3Cl)nc1S2` (centres undefined) gave HIF act -0.4, Platelet DG rel 2.6, aSyn UTR inh -18.4, KLF5 inhibitor -5.5 and Wee1 degr inh 12.8*.

Assay outcomes: PubChem, several laboratories
